Measurements taken from the supplement of paper PMC6555819.

These sequences were tested on FXR:RXRa (NR concentration 270 nM, RXRa partner concentration 90 nM) (assay: PBM binding z-score (relative to random genomic background probes); higher = stronger binding; sequences stand for … in GC…GCGATTGACAGCGTAGAATGAAGG).
In short: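 On custom Agilent 4×180K arrays, double-stranded probes with 34-nt variable regions carried direct-repeat seeds, single-nucleotide variants, half-site ablations or random human genomic background. Ligand-free nuclear receptor dimers were applied for 1 h, and binding was read with antibodies against each partner (one per run). Binding z-scores come from regression-normalized fluorescence, with the random background probes as reference.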
With ATCGAAAGGTCGACGAGGTGAATATACACCGTTT the PBM binding z-score was 5.37.
CGTCCTAGGTCAAGGTCAGTGAAAGAGACTCGAA was tested, and the PBM binding z-score was 5.87.
For CTCGAAAGGTCGTGCTCAGGTGAGCATACCAAAC, the PBM binding z-score was 5.82.
ATCGAAAGGTCGAAGGTGAGTATACCCACCCGAA was tested, and the PBM binding z-score was 4.3.
With CCGGCTGGGGCAGAAAGGTTACCATACCATCCGG the PBM binding z-score was 0.0889.
Work on AGAATGAGGTTATTAAGACCAGGGAATTGCGGTC yielded a PBM binding z-score of 1.7.
Work on ATCGAACGGTCGAAGGTGAGTATACCCACCCGAA yielded a PBM binding z-score of -0.145.
CATACAGGGTCAGCTAGGCAAGAGTAGGGACGGC showed a PBM binding z-score of 4.09.
For AGAATGAGGTTAAGATCAGGGAAACAGAATACAT, the PBM binding z-score was 2.37.
Work on ACAGACAGGTGAGGGAAGGTAACTCAGCTGGACG yielded a PBM binding z-score of 0.596.
Work on GCTAGTTGGTCAGTAGAAGGTCACACACCGGTCG yielded a PBM binding z-score of 1.88.
CCAGACAGGTGAGAAGGCAACTCAGCCTCGATTA gave a PBM binding z-score of 0.0587.
ATCTCTAGGTAAAGTTCCGTGAAAGATCGATAGA was tested, and the PBM binding z-score was 0.524.
Sequence TCTAGTTGGTCACGGAGGTCACGCACGACGGGTA has a PBM binding z-score of 3.96.
For TTACCATGGTGAAAGGTCGTTGATGCACGCCTTG, the PBM binding z-score was 1.54.
With CGAACTAGGTCATTGACAGGACATTGAATAGTAA the PBM binding z-score was 3.53.
GGAACGAGGGCAAGTAGATAGCAGAGTTTGATGG gave a PBM binding z-score of 0.456.
With AGAACGAGGGCACGCTGAGTTGATCGCAGAGTAG the PBM binding z-score was 0.98.
Sequence CATCCAGGGTCAGCTAGGCCAGAGTAGGGACGGC has a PBM binding z-score of 4.57.
For CCGAGTAGGTTATGGGGAATTCAGGCAACGGTGA, the PBM binding z-score was 0.109.
For ACTCGGAGGACAAAGGTCGGAGCTACGCCAGTGA, the PBM binding z-score was 0.927.
With GGAACGAGGGCAAAGTTGACAGCATCTGTCGACG the PBM binding z-score was 2.02.
